Records with an inconclusive call do not appear. Activity calls are given as the source filed them. Unless noted, calls come from the whole dose curve; as a rule, active = well fitted curve in the direction sought with a large enough effect in the repeat runs; inconclusive = weak or mixed curves; inactive = no such curve, though single readings can be large; an effect the other way counts as inactive or inconclusive.
How the values were obtained:
[1] = qHTS assay to identify small molecule agonists of the vitamin D receptor (VDR) signaling pathway - cell viability counter screen (AID 743224); note: nearly all actives have a fitted effect of over 50% in size
Outline: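 Counter screen for cytotoxicity: VDR-bla cells at 2,000 cells/well, 16 h compound exposure, then CellTiter-Glo luminescence after the beta-lactamase measurement.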

[2] = qHTS assay to identify small molecule antagonists of the vitamin D receptor (VDR) signaling pathway - cell viability counter screen (AID 743225); note: nearly all actives have a fitted effect of over 50% in size
Outline: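 Cytotoxicity counter screen read by CellTiter-Glo luminescence (30 min, room temperature) in the same wells as the VDR-bla antagonist readout. HEK 293T VDR-UAS-bla cells had 16 h at 37C with compound and 3 nM (final) 1-alpha,25-dihydroxyvitamin D3, then 2 h with FRET substrate.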

[3] = qHTS assay to identify small molecule agonists of the NFkB signaling pathway (AID 1159509; active = well fitted curve in the direction sought with a large enough effect in the signal ratio in the repeat runs, not every such curve was filed as active; the % refers to the signal ratio)
Outline: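 Pathway activation was measured in ME-180 cells stably expressing beta-lactamase under NF-kB response element control. Substrate cleavage was read as the 460/530 nm emission shift after 5 hr compound incubation.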

[4] = qHTS assay to identify small molecule agonists of the NFkB signaling pathway - cell viability counter screen (AID 1159515; calls by dose curve; note: nearly all actives have a fitted effect of over 55% in size)
Outline: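 Counter screen run alongside the NFkB-bla agonist assay: ME-180 reporter cells exposed to compounds for 5 hr, then lysed with CellTiter-Glo in the same wells. Luminescence, read after 30 min, reflects viable cells.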

[5] = qHTS assay to identify small molecule agonists of the endoplasmic reticulum stress response signaling pathway (AID 1159516; active = well fitted activation curve with a large enough effect in the signal ratio in the repeat runs, not every such curve was filed as active; the % refers to the signal ratio)
Outline: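 For this screen, HeLa cells stably carrying beta-lactamase under the ER stress response element received test compounds, positive controls or DMSO for 5 hr at 37 C; B/G FRET substrate was then added and dual-wavelength emission recorded.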

[6] = qHTS assay to identify small molecule agonists of the endoplasmic reticulum stress response signaling pathway - cell viability counter screen (AID 1159517; calls by dose curve; note: nearly all actives have a fitted effect of over 50% in size)
Outline: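 Cpd-treated ESRE-bla HeLa (5 hr, 37 C) → LiveBLAzer 2 hr RT → CellTiter-Glo 30 min RT → luminescence.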

[7] = qHTS assay to identify small molecule antagonists of the retinoid-related orphan receptor gamma (ROR-gamma) signaling pathway - cell viability counter screen (AID 1159520); note: nearly all actives have a fitted effect of over 50% in size
Outline: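 Tet-on ROR gamma CHO cells (1,000/well) were plated 4 hr, given compounds in DMSO for 2 hr at 37 C, then induced with 1 uM final doxycycline for 16 hr. Viability was read as ATP by CellTiter-Glo luminescence after 30 min.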

[8] = molecular target: Nuclear receptor ROR-gamma (Homo sapiens) (UniProt P51449); test: qHTS assay to identify small molecule antagonists of the retinoid-related orphan receptor gamma (ROR-gamma) signaling pathway (AID 1159521)
Outline: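 Antagonist read-out: drop in luminescence (ONE-Glo) from an RORE-LUC reporter in CHO cells with doxycycline-inducible ROR-gamma; 2 hr compound pretreatment, 1 uM doxycycline, 16 hr incubation at 37 C.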

[9] = qHTS assay to identify small molecule agonists of the AP-1 signaling pathway - cell viability counter screen (AID 1159525; calls by dose curve; note: nearly all actives have a fitted effect of over 55% in size)
Outline: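 Each titration point was normalised to DMSO and tetra n-octyl ammonium bromide controls. The read was Cell Titer Glo luminescence after 30 min at RT, following 5 h compound exposure of ME-180 AP-1-bla cells at 37 °C.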

[10] = qHTS assay to identify small molecule agonists of the AP-1 signaling pathway (AID 1159526; calls by dose curve)
[11] = molecular target: Retinoic acid receptor RXR-alpha (Homo sapiens) (UniProt P19793); test: qHTS assay to identify small molecule agonists of the RXR signaling pathway (AID 1159527; calls by dose curve; note: nearly all actives have a fitted effect of over 35% in size)
Sequence of Retinoic acid receptor RXR-alpha (Homo sapiens) (P19793 whole entry, looked up): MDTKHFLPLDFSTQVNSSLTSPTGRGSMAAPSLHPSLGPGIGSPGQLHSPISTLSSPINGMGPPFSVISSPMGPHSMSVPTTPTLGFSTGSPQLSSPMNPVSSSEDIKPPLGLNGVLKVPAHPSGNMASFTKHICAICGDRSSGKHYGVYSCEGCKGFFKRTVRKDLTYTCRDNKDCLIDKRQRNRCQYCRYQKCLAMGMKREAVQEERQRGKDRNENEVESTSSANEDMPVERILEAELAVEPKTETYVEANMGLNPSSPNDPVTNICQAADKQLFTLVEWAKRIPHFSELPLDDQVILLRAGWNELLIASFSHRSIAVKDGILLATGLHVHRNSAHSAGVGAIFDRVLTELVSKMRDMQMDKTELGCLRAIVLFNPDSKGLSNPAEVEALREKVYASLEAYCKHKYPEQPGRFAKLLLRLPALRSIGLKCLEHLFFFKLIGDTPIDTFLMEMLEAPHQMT
Outline: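 Agonist-mode beta-lactamase reporter assay: HEK 293T RXR-alpha-UAS-bla cells treated 16 hr at 37 C with compounds, 9-cis retinoic acid as positive control. LiveBLAzer FRET substrate, 405 nm excitation, 460/530 nm emission.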

[12] = qHTS assay to identify small molecule antagonists of the retinoid acid receptor (RAR) signaling pathway - cell viability counter screen (AID 1159551); note: nearly all actives have a fitted effect of over 35% in size
Outline: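 Measured by luminescent ATP detection, viability reflects C3RL4 cells treated 6 h at 37 C with test chemicals in the presence of 1 uM (final) retinol.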

[13] = qHTS assay to identify small molecule antagonists of the retinoic acid receptor (RAR) signaling pathway (AID 1159552; note: nearly all actives have a fitted effect of over 50% in size)
Outline: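 Luminescent RARE reporter read-out in C3RL4 cells: 6 hr co-treatment at 37 C of test compounds with retinol at 1 uM final. Cells plated overnight beforehand; luciferase reagent incubated 30 min at room temperature before reading.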

[14] = qHTS assay to identify small molecule agonists of the retinoic acid receptor (RAR) signaling pathway (AID 1159553); conditions: C3RL4 RARE luciferase reporter, agonist, 6 h; activation: at 73.3 µM (top of the series)
Outline: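 6 hr compound exposure (DMSO vehicle) of overnight-plated C3RL4 RARE-luc cells at 37 C; luminescence quantified after 30 min RT with luciferase reagent.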

[15] = qHTS assay to identify small molecule antagonists of the estrogen related receptor (ERR) signaling pathway from Tox21 library - cell viability counter screen (AID 1224834); note: nearly all actives have a fitted effect of over 30% in size
Outline: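 Seeded ERR cells were rested 6 h at 37 C/5% CO2 before compounds, positive and negative controls or DMSO were added. Incubation continued for 17.5 h, and viability was then quantified by CellTiter-Fluor fluorescence.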

[16] = qHTS assay to identify small molecule agonists of the constitutive androstane receptor (CAR) signaling pathway - cell viability counter screen (AID 1224836); note: nearly all actives have a fitted effect of over 45% in size
Outline: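 Cell viability multiplexed with the CAR agonist screen: CellTiter-Fluor fluorescence after 23 hr at 37 C. HepG2-CYP2B6-hCAR cells got compounds at 15 concentrations with PK11195 at 0.75 uM final.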

[17] = qHTS assay to identify small molecule antagonists of the constitutive androstane receptor (CAR) signaling pathway - cell viability counter screen (AID 1224837); note: nearly all actives have a fitted effect of over 45% in size
Outline: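 To flag cytotoxic false antagonists, HepG2 hCAR/CYP2B6-2.2kb cells were treated 23 hr with 15-concentration compound series and 50 nM CITCO at 37 C/5% CO2; CellTiter-Fluor fluorescence was the measured end point.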

[18] = qHTS assay to identify small molecule agonists of the RXR signaling pathway - cell viability counter screen (AID 1159529); note: nearly all actives have a fitted effect of over 50% in size
Outline: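 CellTiter-Glo luminescence gave viability in the wells also read for beta-lactamase. Cells (RXR-alpha-UAS-bla HEK 293T, 2% charcoal-stripped FBS medium) had 5 hr plating, then 16 hr compound exposure at 37 C; tetraoctyl ammonium bromide served as positive control.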

[19] = molecular target: Luciferin 4-monooxygenase (Photinus pyralis) (UniProt P08659); test: qHTS assay to identify small molecule inhibitors of firefly luciferase (AID 1224835); note: nearly all actives have a fitted effect of over 25% in size
Sequence of Luciferin 4-monooxygenase (Photinus pyralis) (P08659 whole entry, looked up): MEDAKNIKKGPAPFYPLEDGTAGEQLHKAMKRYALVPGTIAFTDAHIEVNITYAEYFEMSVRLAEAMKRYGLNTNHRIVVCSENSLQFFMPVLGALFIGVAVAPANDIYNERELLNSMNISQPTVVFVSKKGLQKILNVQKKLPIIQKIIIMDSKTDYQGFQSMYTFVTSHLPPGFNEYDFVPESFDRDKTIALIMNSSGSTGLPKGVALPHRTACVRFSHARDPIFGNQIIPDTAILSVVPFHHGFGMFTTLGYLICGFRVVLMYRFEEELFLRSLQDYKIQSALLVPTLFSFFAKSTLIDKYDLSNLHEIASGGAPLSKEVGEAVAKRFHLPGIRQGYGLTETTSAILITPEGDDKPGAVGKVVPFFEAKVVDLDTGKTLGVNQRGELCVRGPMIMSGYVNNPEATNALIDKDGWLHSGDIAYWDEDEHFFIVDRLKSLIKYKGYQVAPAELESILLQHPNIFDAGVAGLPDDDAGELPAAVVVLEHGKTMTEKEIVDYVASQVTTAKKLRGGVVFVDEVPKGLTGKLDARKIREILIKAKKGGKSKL
Outline: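 Quantitative HTS format; KM concentrations of both substrates. Purified P. pyralis FLuc activity quantified from luminescence images.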

[20] = molecular target: Nuclear receptor subfamily 1 group I member 3 (Homo sapiens) (UniProt Q14994); test: qHTS assay to identify small molecule antagonists of the constitutive androstane receptor (CAR) signaling pathway (AID 1224838);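 note: HepG2 cells stably expressing hCAR with CYP2B6 luciferase reporter stimulated by CITCO; nearly all actives have a fitted effect of over 40% in size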
Sequence of Nuclear receptor subfamily 1 group I member 3 (Homo sapiens) (Q14994 whole entry, looked up): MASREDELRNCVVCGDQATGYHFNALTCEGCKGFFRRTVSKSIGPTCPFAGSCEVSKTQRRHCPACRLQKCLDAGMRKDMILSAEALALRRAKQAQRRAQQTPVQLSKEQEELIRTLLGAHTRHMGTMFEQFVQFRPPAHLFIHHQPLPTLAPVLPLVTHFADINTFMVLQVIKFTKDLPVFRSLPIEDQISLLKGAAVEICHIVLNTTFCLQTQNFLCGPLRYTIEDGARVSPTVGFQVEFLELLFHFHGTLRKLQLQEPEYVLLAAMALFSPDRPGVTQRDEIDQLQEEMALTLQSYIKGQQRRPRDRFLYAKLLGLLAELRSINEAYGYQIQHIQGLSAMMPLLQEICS
Outline: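 Human hepatoma HepG2 cells expressing hCAR and a CYP2B6 promoter (2.2 kb) luciferase construct; compound titration (15 points) with 50 nM CITCO final, 24 h at 37 C/5% CO2; luminescence via ONE-Glo after 30 min at room temperature.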

Measured: Potency

NCCc1ccn[nH]1
inactive: [1] | [2] | [3] | [4] | [5] | [6] | [7] | [8] | [9] | [10] | [11] | [12] | [13] | [14] | [15] | [16] | [17]

CCCO
inactive: [1] | [2] | [3] | [4] | [5] | [6] | [7] | [8] | [9] | [10] | [11] | [12] | [13] | [14] | [16] | [17]

CO[Si](CCCCl)(OC)OC
inactive: [1] | [2] | [3] | [4] | [5] | [6] | [7] | [8] | [10] | [11] | [18] | [12] | [13] | [14] | [15] | [19] | [16] | [17] | [20]

O=P(O)(O)OCC(O)CO (stereo not drawn)
inactive: [1] | [2] | [3] | [4] | [5] | [6] | [7] | [8] | [10] | [11] | [18] | [12] | [13] | [14] | [15] | [19] | [16] | [17]

C=COCCOCCOC=C
inactive: [1] | [2] | [3] | [4] | [5] | [6] | [7] | [8] | [10] | [11] | [18] | [12] | [13] | [14] | [15] | [16] | [17] | [20]

CC(=O)Nc1ccc(C)cc1
inactive: [1] | [3] | [4] | [5] | [6] | [7] | [8] | [9] | [10] | [11] | [12] | [13] | [14] | [15] | [19] | [16] | [17]

Nc1nc(=O)n([C@@H]2O[C@H](CO)[C@@H](O)[C@@H]2F)cc1I
inactive: [1] | [2] | [3] | [4] | [5] | [6] | [7] | [8] | [10] | [11] | [18] | [12] | [13] | [14] | [15] | [19] | [16] | [17]
